Cruzain inh noDet = cruzain (T. cruzi) inhibition without detergent. P25779. purified cruzain, Z-FR-AMC fluorescence, no detergent. AID 1476. Potency, µM, without a hit: max response, negative = inhibition, most hits filed as inhibitors. actives 2.3% (n = 200,000);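 note: plate controls were enzyme without inhibitor for no effect and buffer without enzyme for full effect; nearly all actives have a fitted effect of over 40% in size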
Target sequence (P25779 123-467 limits assumed): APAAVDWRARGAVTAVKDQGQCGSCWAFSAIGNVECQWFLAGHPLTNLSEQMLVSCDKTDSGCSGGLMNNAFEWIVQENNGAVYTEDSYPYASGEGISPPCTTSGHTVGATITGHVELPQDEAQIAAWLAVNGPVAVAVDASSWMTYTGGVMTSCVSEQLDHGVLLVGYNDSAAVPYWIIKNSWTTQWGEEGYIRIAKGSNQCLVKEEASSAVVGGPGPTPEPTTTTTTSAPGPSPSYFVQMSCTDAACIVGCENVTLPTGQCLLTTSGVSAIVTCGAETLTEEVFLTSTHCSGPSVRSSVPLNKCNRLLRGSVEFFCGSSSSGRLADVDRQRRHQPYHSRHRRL
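Purified cruzain at 1.5 nM, pre-incubated 15 min with compound at room temperature in 100 mM sodium acetate pH 5.5, 5 mM DTT, 0.00005% Triton X-100. Reaction started with 2 uM Z-FR-AMC; AMC fluorescence increase over 60 s gives rate.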
Cruzain inh Det = inhibitors of Trypanosoma cruzi cruzain with detergent. Potency, µM, for the others: max response, negative = inhibition, hits mostly inhibitors. AID 1478. P25779. purified cruzain, Z-FR-AMC fluorescence, 0.01% Triton. actives 0.43% (n = 200,000);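 note: plate controls were neutral wells for no effect and buffer without enzyme for full effect; nearly all actives have a fitted effect of over 40% in size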
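Steps: dispense cruzain (1.5 nM final) in acetate buffer pH 5.5 with DTT and 0.01% Triton X-100; pin-transfer compounds; incubate 15 min RT; add Z-FR-AMC (2 uM final); read fluorescence every 30 s, using the 60 s intensity change.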
* marks the source's active call; other numbers are inactive results; ? = inconclusive; ! = not active in a repeat. This is a sample that favours compounds with a hit; in the whole collection about 2.5% have one here. Calls come from the whole dose curve; as a rule, active = well fitted curve in the direction sought with a large enough effect; inconclusive = small, poorly fitted or top-dose-only effect, or another doubt; inactive = no such curve, though single readings can be large; an effect the other way counts as inactive or inconclusive. Potency is the fitted concentration of half-maximal effect.

SMILES	Cruzain inh noDet	Cruzain inh Det
O=C1NC(=O)c2c1c1c3ccccc3[nH]c1c1[nH]c3ccccc3c21	8.9µM*	-1%
Cc1cc2oc(C(=O)Nc3ccc(S(=O)(=O)Nc4onc(C)c4C)cc3)cc(=O)c2cc1C	9%	-10%
CCOC(=O)c1cc(-c2ccccc2)sc1N	25µM*	-12%
Cc1cccc(-n2c(C)cc(/C=C3\C(=N)N4N=C(CC(C)C)SC4=NC3=O)c2C)c1	?	-3%
COc1ccc(C2CC(c3c(O)n(C4CCCCC4)c(=O)[nH]c3=O)=Nc3ccccc3S2)cc1 (stereo not given)	-8%	-10%
COc1cc(OC)c(NC(=O)N2CCc3c([nH]c4ccccc34)C2c2ccccc2F)cc1Cl (stereo not given)	16µM*	-4%
O=C(Nc1nc2c(s1)CCCC2)c1cccnc1	-12%	-5%
O=C(Nc1cccc(C(=O)N2CCN(c3cccc(Cl)c3)CC2)c1)c1nsc2ccccc12	?	-1%
CCc1nc2nc(C)cc(Nc3cc(C)ccc3C)n2n1	0%	-2%
COc1ccc(-c2coc3cc4oc(=O)cc(-c5ccccc5)c4cc23)cc1F	10µM*	1%
Cc1ccc(Cn2cc(C(=O)c3ccc4c(c3)OCO4)c(=O)c3cc(C)ccc32)cc1	?	-3%
CN(C)c1ccc(C(CNC(=O)c2ccccc2Cl)N2CCc3ccccc32)cc1 (stereo not given)	32µM*	-17%
CC(NC(=O)CCCn1c(=O)c2cccn2c2cccnc21)c1ccccc1 (stereo not given)	-1%	-3%
C=CCCC(=O)Nc1nc(C)c(-c2csc(Nc3cc(OC)ccc3OC)n2)s1	?	-1%
Cc1ccc(-c2[nH]nc(N)c2N=Nc2cccc(Cl)c2C)cc1	?	-3%
CCc1nc2cccnc2n1-c1ccc(CC(=O)Nc2cccc(C)c2C)cc1	-5%	16µM*
Cc1cccc(CN2C(=O)N/C(=C/c3cc(C)n(-c4ccccn4)c3C)C2=O)c1	25µM*	-6%
Clc1nc(Nc2ccccc2)nc(Nc2ccccc2)n1	-8%	-6%
CN(C)c1ccc(N=Cc2nc(-c3ccccc3)oc2OC(=O)c2ccccc2)cc1	?	-14%
CC(=O)c1ccc(NC(=O)CCCN2C(=O)/C(=C/C(C)=C/c3ccccc3)SC2=S)cc1	32µM*	-9%
Cc1ccc(NC(=O)Cn2c(=O)nc(-c3ccccc3)c3ccccc32)cc1	5%	-1%
Cc1cc(N)c2ccccc2[n+]1CCCCCCCCCC[n+]1c(C)cc(N)c2ccccc21	?	13µM*!
Clc1ccccc1CN1CCc2nc(N3CCN(c4ncccn4)CC3)ncc2C1	18%	-4%
CCCC(=O)OCc1cnc(C)c2oc(=O)c(C(=O)Nc3ccccc3)cc12	-11%	1%
Cc1ccc2[nH]c(=O)c(CN(Cc3cccs3)Cc3nnnn3Cc3ccccc3)cc2c1	3%	-4%
SMILES	Cruzain inh noDet	Cruzain inh Det
COc1ccc(S(=O)(=O)N=C2C=C(C)C(=O)C(C)=C2)cc1	13µM*	-3%
Cc1ccc(C(=O)Nc2ccc(-c3nc4ccccc4o3)cc2)cc1Cl	10%	0%
COc1ccc(CCNC(=O)CSCc2nc(-c3cccc(C)c3)oc2C)cc1OC	?	0%
O=C(c1cccc([N+](=O)[O-])c1)N1CCN(CCc2ccncc2)CC1	-2%	0%
CCOC(=O)c1c(NC(=O)CSc2nc3cc(Cl)ccc3s2)sc(C(C)=O)c1C	16µM*	-6%
CS(=O)(=O)N1CCN(c2ccc(NC(=O)c3ccc(-c4ccc(Cl)cc4)o3)cc2)CC1	?	3%
Nc1c(C(=O)c2ccccc2)sc2c1c(=O)[nH]c(=O)n2-c1ccccc1	11%	-8%
O=C(O)[C@@H]1[C@@H]2C[C@H]3c4[nH]c5ccccc5c4CCN3C[C@@H]2CC[C@@H]1O	0%	-6%
CC(=O)N1CCc2cc(Br)cc(S(=O)(=O)CCC(=O)N3CCN(c4ccccc4Cl)CC3)c21	15%	-2%
CCOC(=O)c1c(NC(=O)CSc2nnc3ccccn23)sc2c1CCC2	13%	-7%
CCOC(=O)c1c(NC(=O)CSc2c[nH]c3ccccc23)sc2c1CCCC2	25µM*	-1%
CCc1ccc(NC(=O)CSc2nc3c([nH]c4ccccc43)c(=O)n2-c2ccc(C)cc2)cc1	?	-2%
CC(C)CC(NC(=O)c1ccc(Cl)cc1)C(=O)OCC(=O)c1ccc2c(c1)NC(=O)CO2 (stereo not given)	20µM*	-20%
Cc1cccc(N2C(=O)c3cccc4c(N5CCCCC5)c([N+](=O)[O-])cc(c34)C2=O)c1C	?	-6%
COc1ccc(OC)c(CNC(=O)c2ccc3c(c2)c(C)c(C)n3Cc2ccc(Cl)cc2)c1	7.9µM*	2%
COc1cccc(N(C(=O)c2ccco2)c2nc(-c3sc(NC(=O)c4ccco4)nc3C)cs2)c1	?	-3%
CC/C=C\C/C=C\C/C=C\C/C=C\C/C=C\C/C=C\CCC(=O)O[C@H](COCCCCCCCCCCCCCCCC)COP(=O)([O-])OCC[N+](C)(C)C	?	2%
CCc1cccc(C)c1NS(=O)(=O)c1ccc2c(c1)CC(C)N2C(=O)C1CC1 (stereo not given)	-25%	-4%
CS(=O)(=O)C1=NSC2=NC(=O)/C(=C\c3ccc(-c4ccccc4)o3)C(=N)N21	24%	-16%
COc1cc(OC)c2c(-c3cccc(-c4ccc(OC)c(F)c4)c3)cc(=O)oc2c1	32µM*	0%
O=C(NCCCN1CCN(c2cccc(Cl)c2)CC1)c1sc2ncccc2c1-n1cccc1	-6%	-5%
CC(=O)Nc1nc(C)c(-c2csc(Nc3cccc([N+](=O)[O-])c3)n2)s1	-18%	-7%
Nc1nnc(SCC(=O)c2ccc3ccccc3c2)s1	32µM*	-5%
CCCCN(C)C(=O)Cn1c(C2CC(=O)N(c3ccc(C)cc3)C2)nc2ccccc21 (stereo not given)	-8%	-1%
c1ccc(C2Oc3ccccc3C3CC(c4cccs4)=NN32)cc1 (stereo not given)	-3%	-13%
SMILES	Cruzain inh noDet	Cruzain inh Det
Nc1ccc(N(c2ccccc2)c2ccc(N)cc2)cc1	32µM*	-1%
COc1ccc(C(=O)Nc2ccc(N(C)Cc3ccccc3)c(C(=O)O)c2)cc1	1%	1%
COc1cc(C(CC(=O)NCc2ccccc2Cl)N2Cc3ccccc3C2=O)cc(OC)c1OC (stereo not given)	16µM*	?
O=C(Cc1cccc2ccccc12)Nc1nnc(-c2cccc([N+](=O)[O-])c2)s1	25µM*	0%
Cc1ccc2[nH]c3c(c2c1)CCC3=O	12%	15%
COc1c(C2=CC(=O)N(C)C2=O)c2c(n1C)C(=O)c1ccccc1C2=O	-14%	7%
O=C(CNC(=O)c1ccccc1Cl)OCc1cc(=O)n2ccsc2n1	13µM*	25µM*
CCOc1cc2c(C#N)c(N3CCCCC3)nc(N)c2c(N)n1	-11%	-9%
C=Cn1ccnc1P(=S)(c1ccc(N(C)C)cc1)c1nccn1C=C	?	0%
O=C(COC(=O)c1c2c(nc3ccccc13)/C(=C\c1cccs1)CCC2)Nc1ccccc1	10µM*	0%
CCCn1c(CNC(=O)c2cccs2)nc2ccccc21	7%	-1%
Cc1cc(C(=O)CN2C(=O)NC3(CCCCC3C)C2=O)c(C)n1Cc1cccs1 (stereo not given)	32µM*	-4%
Cc1ccc(NC(=O)c2ccc(OC(=O)C(C)Oc3ccc(Cl)cc3C)cc2)cc1 (stereo not given)	7.9µM*	2%
Cc1ccc(NC(=O)c2cncc(Br)c2)c([N+](=O)[O-])c1	-7%	-2%
CC(C)c1ccc(C(=O)Nc2ccc(N3CCOCC3)cc2)cc1	-4%	-1%
COC(=O)CC1c2ccccc2C=C(C)N1C(=O)OC (stereo not given)	-7%	0%
O=C(NCC(c1cccs1)S(=O)(=O)c1cccs1)c1ccccc1 (stereo not given)	-5%	1%
